Test results: PubChem BioAssay (NCI)
The panel holds about 79,000 compounds, 15% with a hit somewhere; the sample as a whole holds those more often. Active and inactive are the calls of the source. Cut-off read from the data, not from the text of the source: active = growth inhibition above about 70%; inactive = the rest.

Legend:
[1] = NCI Yeast Anticancer Drug Screen. Data for the rad50 strain (AID 155);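 note: 0% = growth of vehicle-only cultures of the same strain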; details: S. cerevisiae rad50 strain growth inhibition; at 50.0 µM; hits give high values
Method in brief: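 Cells are treated with compound, grown, and their growth is then scored against vehicle-only cultures of the same repair-deficient yeast strain.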

[2] = NCI Yeast Anticancer Drug Screen. Data for the mec2-1 strain (AID 157); details: S. cerevisiae mec2-1 strain, at 50.0 µM, hits give high values
Method in brief: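 Using mec2-1 yeast: add compound, measure growth, express inhibition versus vehicle-treated cultures.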

[3] = NCI Yeast Anticancer Drug Screen. Data for the sgs1 mgt1 strain (AID 161);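 note: 0% = growth of cultures given vehicle only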; details: S. cerevisiae sgs1 mgt1 strain, at 50.0 µM, hits give high values
Method in brief: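 Yeast cells carrying a defined DNA-repair defect were exposed to test compounds. Growth inhibition was measured relative to vehicle-treated controls.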

[4] = NCI Yeast Anticancer Drug Screen. Data for the cln2 rad14 strain (AID 165);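 note: 0% = growth equal to vehicle treated cultures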; details: S. cerevisiae cln2 rad14 strain, at 50.0 µM, hits give high values
Method in brief: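 Yeast strain cln2 rad14, bearing defects in cell cycle control and DNA repair, serves as the test system; values reflect growth inhibition compared with vehicle.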

[5] = NCI Yeast Anticancer Drug Screen. Data for the bub3 strain (AID 167); details: S. cerevisiae bub3 mutant strain, at 50.0 µM, hits give high values
Method in brief: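 Part of a panel of yeast mutants defective in DNA damage repair or cell cycle regulation. Each strain is grown with compound, and inhibition is calculated relative to solvent-treated cultures.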

[6] = NCI Yeast Anticancer Drug Screen. Data for the mlh1 rad18 strain (AID 175); details: S. cerevisiae mlh1 rad18 strain growth inhibition; at 50.0 µM; hits give high values
Method in brief: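 Steps: expose repair-defective yeast to compound; measure growth; express inhibition against vehicle-treated controls.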

Measured: growth inhibition

CCCCOc1cc2c(cc1C(C)c1ccccc1)OCO2 (stereo not given)
inactive: [1] -0.35% | [2] -3.95% | [3] -4.05% | [4] 2.8% | [5] 15.8% | [6] 14.8%

CN(C)c1ccc(C=C2c3ccccc3-c3ccccc32)cc1
inactive: [1] -10.8% | [2] -1.35% | [3] 7.75% | [4] -80.9% | [5] 0.9% | [6] 9.1%

CN(C)CC1CCCCCC(Br)C1O (stereo not given)
inactive: [1] -5% | [2] 14.6% | [3] -1.15% | [4] -24.8% | [5] -10.7% | [6] 21.7%

COC1OC2COC(c3ccccc3)OC2C(OC(=O)c2ccc([N+](=O)[O-])cc2)C1OS(=O)(=O)c1ccc(C)cc1 (stereo not given)
inactive: [1] 39.6% | [2] 17.2% | [3] 21.6% | [4] 25.1% | [5] 0.7% | [6] 15.8%

O=c1[nH]c2c([N+](=O)[O-])cc(Cl)cc2nc1/C=C(\O)c1ccncc1
inactive: [1] 42.5% | [2] 8.75% | [3] 42.6% | [4] 9.45% | [5] 18.3% | [6] 51.4%

COC(C)CC(=O)O (stereo not given)
inactive: [1] -25.8% | [2] -28.2% | [3] -37.2% | [4] -24.5% | [5] -13.2% | [6] -4.9%

COC(=O)/C(=N\N)C(C(=O)C(=O)Nc1cc(Cl)ccc1Cl)c1nc2ccc([N+](=O)[O-])cc2[nH]c1=O (stereo not given)
inactive: [1] 13.1% | [2] 6.6% | [3] -6.15% | [4] -20.2% | [5] 25.9% | [6] 12.7%

CN1CCC(O)(/C=C\C2(O)CCN(C)CC2)CC1
inactive: [1] -10.9% | [2] 21.7% | [3] 20.1% | [4] -3.95% | [5] 3.65% | [6] -22.1%

O=[N+]([O-])c1ccc(N=N/C(=N\Nc2ccccc2)c2nc3ccccc3[nH]2)c([N+](=O)[O-])c1
inactive: [1] 7.45% | [2] -5.2% | [3] -7.35% | [4] 19.6% | [5] -4.35% | [6] 15.2%

O=C1c2ccccc2C(=O)N1N1C(=O)c2ccccc2C1=O
inactive: [1] 3.95% | [2] -16.8% | [3] -4.45% | [4] 14% | [5] -4.7% | [6] 17.4%

Cc1cc(C(O)CCCc2ccccc2)cc(C)c1O (stereo not given)
inactive: [1] 37.6% | [2] 6.4% | [3] 3.7% | [4] 34.4% | [5] 42% | [6] 5.1%

COc1cccc(NC(=O)CSc2nnc(Cc3ccccc3)o2)c1
inactive: [1] -18.8% | [2] -11.9% | [3] -20.8% | [4] -8.2% | [5] -12.4% | [6] -36.5%

COC(=O)CCc1ccc(NC(=O)OC)cc1
inactive: [1] -1.4% | [2] 20.3% | [3] 10.9% | [4] 11.2% | [5] 14.8% | [6] -4.7%

COc1ccc(-n2c(N)c(C#N)c(C#N)c2-c2ccco2)cc1
inactive: [1] 6.7% | [2] 9% | [3] -9.3% | [4] -20.1% | [5] -25.4% | [6] -39%

CCCCCOC(=O)c1c(Cl)c(Cl)c(C(=O)OCCCCC)c(Cl)c1Cl
inactive: [1] -18.2% | [2] -39% | [3] 0.85% | [4] -6.85% | [5] -6.5% | [6] -9%

Cc1ccccc1-n1c(=S)[nH]c2c(sc(=O)n2-c2ccccc2C)c1=O
inactive: [1] 3.95% | [2] -7.9% | [3] 0.8% | [4] 17.6% | [5] 0.1% | [6] -11.4%

O=C1C(OC(=O)c2ccccc2)=C(OC(=O)c2ccccc2)C(=O)C(OC(=O)c2ccccc2)=C1OC(=O)c1ccccc1
inactive: [1] -7.15% | [2] -1.25% | [3] 13.8% | [4] -22.8% | [5] 2.85% | [6] 2.75%

Cc1c2cnccc2c(C)c2c1c1ccccc1n2CCCCCCCl
inactive: [2] 69% | [3] 49.8% | [4] 66%
active: [1] 94.5% | [5] 95.7% | [6] 98.5%

Cc1ccccc1NC(=O)CSc1nnc(-c2ccc(N=Cc3ccc(Cl)cc3)cc2)o1
inactive: [1] -13.6% | [2] -30.9% | [3] 1.9% | [4] -4.75% | [5] -30% | [6] -17.8%

Cn1c(=O)c2ncn(Cc3ccccc3)c2n(C)c1=O
inactive: [1] 1.8% | [2] 4.4% | [3] 0.85% | [4] 0.75% | [5] -7.75% | [6] 13.2%

CCN(CC)Cc1ccccc1COC(=O)c1cccc(Cl)c1
inactive: [1] 19.6% | [2] 3.7% | [3] 10.9% | [4] 15.8% | [5] -5.9% | [6] 26.1%

O=C1C(Br)=CC(Br)=C/C1=N/Br
active: [1] 70.6% | [3] 85.2% | [5] 70% | [6] 78.5%
inactive: [2] 61.5% | [4] 61.1%

CCOc1c(N=Nc2ccccc2Cl)c(-c2ccccc2)nn1C(N)=S
inactive: [1] 6.75% | [2] 16.9% | [3] -1.95% | [4] 6.1% | [5] -3.95% | [6] 15.6%

CCN=C(NCC)N(CC)CC
inactive: [1] -20.4% | [2] -5.75% | [3] -12.8% | [4] -11.6% | [5] 25.3% | [6] -11.8%

c1ccc2c(c1)ncc1cc3c(cc12)[nH]c1ccccc13
inactive: [1] 40.9% | [2] 7.5% | [3] 16.6% | [4] -11.1% | [5] -10.4% | [6] 26.6%

COc1ccc(C2c3cc4c(cc3OC(N3CCOCC3)C2C)OCO4)cc1 (stereo not given)
inactive: [1] -12.4% | [2] -22.1% | [3] -20.2% | [4] -3.95% | [5] -32.9% | [6] -57.2%

N#CSCc1ccc(CSC#N)c(Br)c1
inactive: [1] 20.2% | [2] 14.9% | [3] 7.85% | [4] 18.6% | [5] 10.4% | [6] 43.4%

CC(=O)OCC1=COC(OC(=O)CC(C)(C)OC(C)=O)C2C1=CC(OC(=O)CC(C)C)[C@@]21CO1 (stereo not given in full)
inactive: [1] 14.4% | [2] 16.4% | [3] 3.6% | [4] 6.3% | [5] 6.75% | [6] 9.95%

CCOc1ccccc1NC(=O)C(=O)c1c(O)c2ccc(O)cc2oc1=O
inactive: [1] 25.7% | [2] 9.55% | [3] 4.8% | [4] 1.8% | [5] -3.25% | [6] -1.75%

COc1cc2c(cc1C1=NC(C)(C)CO1)OCO2
inactive: [1] -7.35% | [2] -18.7% | [3] -28.9% | [4] -0.6% | [5] -24.1% | [6] -49.2%

O=Cc1ccc(OC(=O)c2ccccc2)cc1
inactive: [1] -6.35% | [2] -25.6% | [3] 13.3% | [4] -13.3% | [5] -1.25% | [6] 3.95%

CCCCCCOC(=O)C(O)C(C)(Cl)c1ccccc1 (stereo not given)
inactive: [1] 11.3% | [2] 9.9% | [3] 4.6% | [4] 15.9% | [5] 12.6% | [6] 13.7%

Cc1ccc(C(=O)Oc2ccccc2)cc1
inactive: [1] -3.35% | [2] -5.1% | [3] -11.7% | [4] -34.2% | [5] -7.2% | [6] -20%

CN(c1ncc(Cc2cnc(N(C)C3CCN(Cc4ccccc4)CC3)nc2)cn1)C1CCN(Cc2ccccc2)CC1
inactive: [1] -0.75% | [2] -5.95% | [3] -12.8% | [4] -7.95% | [5] -2.95% | [6] -21.8%

O=C1c2ccccc2-c2ccc(N3C(=O)C=CC3=O)cc21
inactive: [4] 56.2%
active: [1] 98.6% | [2] 98.6% | [3] 98.8% | [5] 92.4% | [6] 92.2%

Brc1cccc(-c2nnc(-c3ccccc3)o2)c1
inactive: [1] -4.15% | [2] -11.7% | [3] -8.4% | [4] -41.5% | [5] -0.4% | [6] -12.1%

Cc1ccnc(NC(=O)Nc2ccccc2Cl)c1
inactive: [1] 9.65% | [2] 8.15% | [3] 1.3% | [4] 3.15% | [5] 21% | [6] 12%

CC(C)c1ccc(C=O)cc1
inactive: [1] 18.3% | [2] 31% | [3] -21.5% | [4] -12.2% | [5] -9.15% | [6] 11.4%

COc1cnnc2ccccc12
inactive: [1] 12.8% | [2] 3.2% | [3] 4.6% | [4] -2.35% | [5] -0.9% | [6] 14.3%

COC(=O)/C(=C/c1ccc(OC)cc1)C(C(=O)O)=C1CCCCC1
inactive: [1] 20.2% | [2] 9.95% | [3] 7.35% | [4] 9.75% | [5] 2.25% | [6] -8.9%
